# Screening results: PubChem, National Center for Advancing Translational Sciences (NCATS)
# The list is not random: actives were taken first. Their share in the collection is about 6.5%.
# FMDV inh – antivirals against foot and mouth disease virus | 410,000 compounds, 1.2% hits | FMDV antiviral cell-based qHTS | Potency, µM (doses to about 57.9 µM), actives largely listed as inhibitors; calls by dose curve; tested in HEK293T cells; also: read-out not given here; nearly all actives have a fitted effect of over 45% in size
# Vaccinia Venus – inhibitors of vaccinia virus (Venus reporter); Vaccinia virus Venus reporter expression, fluorescence; Potency, µM (top dose mostly 36.5 µM), most hits filed as inhibitors; 330,000 compounds, 0.46% hits; AID 720580; calls by dose curve; tested in A549 cells; also: nearly all actives have a fitted effect of over 30% in size
# LASV entry inh – Lassa virus entry inhibition. Potency, µM (top dose mostly 37.9 µM), actives largely listed as inhibitors. AID 540256. Lassa virus pseudotype entry inhibition, cell reporter. 300,000 compounds, 1.2% hits; calls by dose curve; tested in HEK293 cells; also: nearly all actives have a fitted effect of over 50% in size
# Vaccinia mCherry – vaccinia inhibition (mCherry reporter); Vaccinia virus mCherry reporter infection, fluorescence; Potency, µM (doses to about 36.5 µM), usual class: inhibitors; 310,000 compounds, 0.63% hits; AID 720579; calls by dose curve; tested in A549 cells; also: nearly all actives have a fitted effect of over 35% in size
# HCMV antiviral – inhibitors of human cytomegalovirus. HFF cells, HCMV-luciferase reporter, 72 h; active compounds read low. activity change, negative = inhibition, % at 57.5 µM. 410,000 compounds, 4.5% hits; in the data active = activity change below about -60%; inconclusive = no clear call, values can overlap the other calls; inactive = above about -39%
#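 Compounds were evaluated in HFFs infected with an HCMV luciferase reporter virus (MOI 1 PFU/cell). Luciferase in lysates collected 72 h post infection served as the replication measure.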
# Marburg entry inh – Marburg virus entry inhibition; Marburg virus pseudotyped entry inhibition, cell reporter; Potency, µM (top dose mostly 37.8 µM), hits mostly inhibitors; 300,000 compounds, 1.8% hits; AID 540276; calls by dose curve; tested in HEK293 cells
# A number is an active result; – = inactive; ? = inconclusive; · = no result shown; ! = a repeat was not active.
SMILES,FMDV inh,Vaccinia Venus,LASV entry inh,Vaccinia mCherry,HCMV antiviral,Marburg entry inh
O=C(C1CCCN(S(=O)(=O)c2cccc3nonc23)C1)N1CCN(c2cccc(Cl)c2)CC1 (configuration not stated),–,–,–,–,-64.9!,23.1µM!
COc1ccc(Nc2c3c(nc4ccccc24)CCC3)cc1,?,?,?,?,-94.0,8.91µM
COCC(=O)Nc1cc(C(=O)N2CC3CCC2C3)c2c(c1)nc(-c1ccncc1)n2C (configuration not stated),–,–,·,–,·,·
CCCC[C@H]1COCCS(=O)(=O)N1Cc1ccccc1F,–,–,·,–,-99,·
CCCS(=O)(=O)NCc1c(C)ncc2c1CCN(C(=O)c1cccc(-c3ccccc3F)c1)C2,–,–,·,–,·,·
c1ccc(Nc2c3c(nc4ccccc24)CCC3)cc1,?,–,–,?,?,?
COc1ccc(CN(C(=O)/C=C/C(=O)c2ccc(OC)cc2O)C(C(=O)NC2CCCCC2)c2ccncc2)cc1 (configuration not stated),–,?,?,–,-84,?
O=C(CN1C(=O)C(c2ccc(F)cc2)=NC12CCCCCC2)Nc1ccc(F)c(Cl)c1,?,–,–,–,-90,–
CC(C)Cn1c(N)c(C(=O)CSc2ccccc2)c(=O)n(C)c1=O,20µM,–,–,?,–,?
O=C(CCl)NCCN1C(=O)S/C(=C\c2cccnc2)C1=O,–,?,?,?,-77.0,?
COC(=O)[C@]1(C)CCC[C@@]2(C)C3CC[C@@]4(C)C[C@]3(CCC21)CC(=O)N4 (some centres not stated),?,–,·,–,–,·
Oc1cccc2c(CC(O)c3c[nH]c4ccccc34)ccnc12 (configuration not stated),·,?,·,–,·,·
Cc1onc(-c2ccccc2)c1C(=O)N/N=C/c1cc(Br)c(Br)o1,25µM,–,?,–,–,?
COc1cc2c(ccc3c4cc(OC)c(OC)cc4c[n+](C)c23)cc1O,–,–,–,–,-100,?
C=CCNc1ncnc2c1cnn2-c1ccc(C)cc1C,–,–,·,–,–,·
COc1ccc(/C=N/Nc2cc(C)nc(-n3nc(C)cc3C)n2)c(OC)c1,28µM,?,21µM,6.3µM,-98,?
COc1ccccc1C(=O)Nc1ccc(Oc2nnc(-c3ccc(C)cc3)c3ccccc23)cc1,–,–,–,–,-70,–
COc1cc(-c2c(-c3cc(OC)c(OC)c(OC)c3)noc2C)ccc1F,–,?,·,–,-94.3,·
CCC1CCCCN1S(=O)(=O)c1ccc(NC(=O)c2cccs2)cc1 (configuration not stated),–,–,5.17µM,–,–,–
Cc1cc(NC(=O)CCl)no1,?,?,?,?,-82,?
Cc1ccc(C(=O)N2CCN(c3ccc(NC(=O)COc4ccccc4C)cc3)CC2)cc1,14µM,?,?,?,?,?
Cc1cccc2[nH]cc(/C=C3/C=Nc4ccccc43)c12,·,–,·,–,·,·
COc1ccc(CNc2nc(S(=O)(=O)c3ccccc3)c(Cl)s2)cc1OC,14µM,–,?,?,-95,?
Oc1ccc(/C=N/Nc2cc(N3CCOCC3)nc(N3CCOCC3)n2)cc1O,?,?,–,–,–,?
O=C(O)[C@H]1/C(=C/CO)O[C@@H]2CC(=O)N21,·,–,·,–,·,·
SMILES,FMDV inh,Vaccinia Venus,LASV entry inh,Vaccinia mCherry,HCMV antiviral,Marburg entry inh
O=C1NC(c2cc3ccccc3nc2Cl)Nc2ccccc21 (configuration not stated),?,–,?,–,–,–
CS(=O)(=O)c1nc(-c2ccccc2)cc(-c2ccccc2)c1C#N,?,–,14.6µM,–,·,12.6µM
COc1cccc(CN2CCC(c3nnc(SCC4CCCO4)n3C)CC2)c1O (configuration not stated),–,–,·,–,·,·
CC1CCN(S(=O)(=O)c2ccc(NC(=O)c3ccccc3F)cc2)CC1,–,–,·,–,-61.9,–
CCn1c(-c2ccccc2F)nc2cc(NC(C)=O)cc(C(=O)N(C)Cc3cn(C)nc3C)c21,–,–,·,–,·,·
CCc1nn(CC(=O)NCCCN(Cc2ccccc2)C(C)C)c(=O)c2cc3sccc3n12,–,–,–,–,-63,?
CCCCNC(=O)C1(C)CCC(=O)N1CCCn1ccnc1 (configuration not stated),–,–,·,–,-71,·
O=C1NC(=O)N(Cc2ccco2)C(=O)/C1=C/C=C/c1ccco1,?,–,?,–,?,?
Cc1oc2ncn(CC(C)C)c(=O)c2c1C(=O)Nc1cccc(C(F)(F)F)c1,–,–,–,–,–,·
C=CCn1c(SCc2c(C)noc2C)nc2sc3c(c2c1=O)CCCC3,–,·,?,·,–,20.6µM
